Assay [1] has as its target CCAAT/enhancer-binding protein beta (Homo sapiens) (UniProt P17676). Nature of the assay: ATG_C_EBP_CIS: Attagene CIS-FACTORIAL HepG2 Assay for human CCAAT/Enhancer Binding Protein (C/EBP) beta (AID 2282927). As to conditions: HepG2 Attagene cis-factorial transcription factor reporter; actives raise or lower the signal. The method in brief:
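RT-PCR/capillary electrophoresis fluorescence of reporter mRNA, 24 h post-dose, in HepG2 cells carrying transfected cis-promoter reporter units. Bidirectional curve fitting against DMSO baseline captures gain or loss of signal.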

The nature of assay [2]: ATG_CMV_CIS: Attagene CIS-FACTORIAL HepG2 Assay for human CMV (Internal Marker) (AID 2282928).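 Also: endpoint acts as a background internal control marker rather than a target.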 To be noted: HepG2 CMV promoter reporter, transcription factor profiling; actives raise or lower the signal. In short, it runs like this: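 CMV internal-marker background readout in transiently transfected HepG2 cells bearing cis-regulated reporter units. Reporter mRNA is measured 24 h after dosing by RT-PCR and capillary electrophoresis, with bidirectional fitting against DMSO.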

Assay [3] is described as follows: ATG_DR4_LXR_CIS: Attagene CIS-FACTORIAL HepG2 Assay for human Liver X Receptor (LXR), DR4 submotif (AID 2282929). To be noted: HepG2 Attagene DR4 cis-reporter, mRNA transcription; AC50: actives raise or lower the signal unless noted; outcome: actives raise or lower the signal unless noted. The method in brief: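 After transient transfection with multiplexed cis-promoter reporter units, HepG2 cells received test chemicals for 24 h. Reporter mRNA induction, detected by fluorescence after RT-PCR and capillary electrophoresis, was scored relative to DMSO.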

Assay [4] in a line: ATG_AP_1_CIS: Attagene CIS-FACTORIAL HepG2 Assay for human Activator Protein 1 (AP-1) (AID 2282931). To be noted: HepG2 Attagene cis-factorial AP-1 reporter mRNA; actives raise or lower the signal. The method in brief:
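After 24 h incubation with test chemical, RNA from transfected HepG2 cells was reverse-transcribed, amplified, fluorescently labelled and digested before capillary electrophoresis. Reporters were driven by cis-regulatory promoters; activity fitted bidirectionally versus DMSO.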

Assay [5] is described as follows: ATG_AP_2_CIS: Attagene CIS-FACTORIAL HepG2 Assay for human Activator Protein 2 (AP-2) (AID 2282932). To be noted: HepG2 AP-2 cis-reporter, Attagene transcription factor profiling; AC50: actives raise or lower the signal unless noted; outcome: actives raise or lower the signal unless noted. In short, it runs like this:
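Bidirectional curve fitting against DMSO was applied to reporter mRNA signals from HepG2 cells 24 h after dosing. Cis-promoter reporter units, transiently transfected, were read by RT-PCR plus capillary electrophoresis.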

The nature of assay [6]: ATG_BRE_CIS: Attagene CIS-FACTORIAL HepG2 Assay for human Bone Morphogenetic Protein (BMP) Response Element (BRE) (AID 2282933). As to conditions: HepG2 BMP response element reporter, Attagene transcription factor profiling; actives raise or lower the signal. In short, it runs like this:
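Read-out: reporter mRNA induction quantified by RT-PCR and capillary electrophoresis after 24 h chemical exposure of transfected HepG2 cells. Endogenous factor activity on the BMP response element; gain or loss fitted against DMSO baseline.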

Assay [7] concerns the target Retinoic acid receptor alpha (Homo sapiens) (UniProt P10276). Nature of the assay: ATG_DR5_RAR_CIS: Attagene CIS-FACTORIAL HepG2 Assay for human Retinoic Acid Receptor Alpha (RARE), DR5 submotif (AID 2282934).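 As to AC50: reporter responds to endogenous RAR alpha beta and gamma in HepG2 not RARA alone.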 To be noted: HepG2 Attagene cis-factorial RARE DR5 reporter, mRNA; actives raise or lower the signal. The method in brief:
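HepG2 cells transiently transfected with multiplexed reporter units under cis (DR5 RARE) promoters, so endogenous transcription factor activity is measured. After 24 h compound exposure, reporter mRNA is quantified by RT-PCR with fluorescent labelling and capillary electrophoresis; bidirectional fitting versus DMSO.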

Assay [8] has as its target Transcription factor E2F1 (Homo sapiens) (UniProt Q01094). Nature of the assay: ATG_E2F_CIS: Attagene CIS-FACTORIAL HepG2 Assay for human E2F Transcription Factor 1 (AID 2282935). As to conditions: HepG2 Attagene cis-reporter, E2F reporter RNA transcripts; actives raise or lower the signal. In short, it runs like this:
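Multiplexed cis-reporter assay: HepG2, transient transfection, 24 h dosing, mRNA quantitation by labeled RT-PCR and CE.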

A short description of assay [9]: ATG_E_Box_CIS: Attagene CIS-FACTORIAL HepG2 Assay for human Enhancer Box (E-box) (AID 2282936). As to conditions: HepG2 E-box cis-reporter transcription, actives raise or lower the signal. In short, it runs like this:
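Multiplexed CIS reporter system in transiently transfected HepG2 cells measures native transcription factor activity. Reporter RNA after 24 h exposure is profiled by RT-PCR-capillary electrophoresis.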

Assay [10] addresses Aryl hydrocarbon receptor (Homo sapiens) (UniProt P35869). Nature of the assay: ATG_Ahr_CIS: Attagene CIS-FACTORIAL HepG2 Assay for human Aryl Hydrocarbon Receptor (Ahr) (AID 2282930). To be noted: HepG2 AhR cis-factorial reporter transcription; actives raise or lower the signal. In short, it runs like this: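 HepG2 cells transiently transfected with cis-element-driven multiplexed reporter transcription units; endogenous transcription factor activity measured as reporter mRNA 24 h after dosing. RT-PCR, 6-FAM labelling, HpaI digestion, capillary electrophoresis; bidirectional fitting versus DMSO baseline.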

Molecules are shown by their SMILES. “And” between values parts separate entries of the source, which are not always exact repeats. Equal values may be shown once. Some structures have more than one record in an assay (separate samples or runs), and their calls can disagree. The source made the active and inactive calls. The calls were made as follows: active = hit-call score of the fitted dose curve at least 0.9, where 1 is the maximum; inactive = score below 0.9.

Sequence of CCAAT/enhancer-binding protein beta (Homo sapiens) (P17676 whole entry, looked up): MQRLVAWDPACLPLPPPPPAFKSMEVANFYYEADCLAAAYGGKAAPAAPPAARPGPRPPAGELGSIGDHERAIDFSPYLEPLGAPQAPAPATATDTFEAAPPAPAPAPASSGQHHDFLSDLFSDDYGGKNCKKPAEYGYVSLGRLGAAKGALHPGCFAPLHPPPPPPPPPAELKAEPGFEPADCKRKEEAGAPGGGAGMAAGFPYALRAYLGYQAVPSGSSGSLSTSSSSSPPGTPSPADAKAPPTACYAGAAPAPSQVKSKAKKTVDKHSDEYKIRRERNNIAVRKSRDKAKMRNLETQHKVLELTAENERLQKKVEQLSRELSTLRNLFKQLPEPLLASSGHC
Sequence of Aryl hydrocarbon receptor (Homo sapiens) (P35869 whole entry, looked up): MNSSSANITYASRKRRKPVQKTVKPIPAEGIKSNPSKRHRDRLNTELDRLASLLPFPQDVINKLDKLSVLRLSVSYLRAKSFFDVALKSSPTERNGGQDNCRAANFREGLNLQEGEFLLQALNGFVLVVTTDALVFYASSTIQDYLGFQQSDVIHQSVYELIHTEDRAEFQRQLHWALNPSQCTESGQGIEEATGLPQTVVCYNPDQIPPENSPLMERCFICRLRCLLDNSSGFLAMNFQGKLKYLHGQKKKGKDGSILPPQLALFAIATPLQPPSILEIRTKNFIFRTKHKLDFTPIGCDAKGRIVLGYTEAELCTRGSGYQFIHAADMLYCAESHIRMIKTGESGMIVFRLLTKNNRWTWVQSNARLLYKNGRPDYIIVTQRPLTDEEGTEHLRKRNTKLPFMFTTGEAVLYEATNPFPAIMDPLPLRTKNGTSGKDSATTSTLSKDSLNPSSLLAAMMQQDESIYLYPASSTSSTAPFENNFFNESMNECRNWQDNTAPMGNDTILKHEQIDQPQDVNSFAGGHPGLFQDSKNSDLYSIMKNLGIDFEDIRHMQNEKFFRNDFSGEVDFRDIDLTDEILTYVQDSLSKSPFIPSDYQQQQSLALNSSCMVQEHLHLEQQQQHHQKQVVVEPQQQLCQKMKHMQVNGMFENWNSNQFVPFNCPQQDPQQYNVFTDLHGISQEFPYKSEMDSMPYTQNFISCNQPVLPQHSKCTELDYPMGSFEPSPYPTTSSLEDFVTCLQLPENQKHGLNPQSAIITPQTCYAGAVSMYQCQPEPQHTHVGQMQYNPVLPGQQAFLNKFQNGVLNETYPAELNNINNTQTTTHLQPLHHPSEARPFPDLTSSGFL
Sequence of Transcription factor E2F1 (Homo sapiens) (Q01094 whole entry, looked up): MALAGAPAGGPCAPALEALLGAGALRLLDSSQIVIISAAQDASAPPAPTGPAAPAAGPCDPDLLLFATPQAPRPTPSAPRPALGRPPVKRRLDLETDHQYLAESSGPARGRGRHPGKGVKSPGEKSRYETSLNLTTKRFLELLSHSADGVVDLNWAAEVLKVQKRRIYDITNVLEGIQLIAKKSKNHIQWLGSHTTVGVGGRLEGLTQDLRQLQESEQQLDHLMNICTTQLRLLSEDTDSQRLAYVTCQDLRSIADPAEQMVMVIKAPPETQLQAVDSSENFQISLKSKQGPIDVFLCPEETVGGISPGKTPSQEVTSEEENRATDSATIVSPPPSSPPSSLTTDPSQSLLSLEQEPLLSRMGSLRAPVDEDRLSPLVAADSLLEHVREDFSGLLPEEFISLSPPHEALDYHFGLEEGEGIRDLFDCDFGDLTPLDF
Sequence of Retinoic acid receptor alpha (Homo sapiens) (P10276 whole entry, looked up): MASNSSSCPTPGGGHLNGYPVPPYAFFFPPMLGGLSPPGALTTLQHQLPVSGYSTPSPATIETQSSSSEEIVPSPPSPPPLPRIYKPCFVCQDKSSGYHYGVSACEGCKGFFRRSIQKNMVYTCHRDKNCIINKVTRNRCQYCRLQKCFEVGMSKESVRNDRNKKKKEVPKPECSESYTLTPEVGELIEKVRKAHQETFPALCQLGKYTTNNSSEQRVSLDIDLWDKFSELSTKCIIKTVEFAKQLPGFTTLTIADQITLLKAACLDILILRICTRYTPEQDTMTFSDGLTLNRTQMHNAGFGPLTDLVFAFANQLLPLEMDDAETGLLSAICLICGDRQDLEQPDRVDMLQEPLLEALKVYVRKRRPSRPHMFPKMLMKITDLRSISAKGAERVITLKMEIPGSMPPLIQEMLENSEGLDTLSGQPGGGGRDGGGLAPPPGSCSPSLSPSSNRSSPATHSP

A word on the AC50: it is the midpoint of the concentration-response curve, whichever way the signal moves. As for `CCCCCCCCCCCC(=O)O`, the outcome in [1], in assay [2], in assay [3], in assay [5], in assay [6] and in assay [7] was inactive. Further, the call in [8] and in assay [9] was inactive. For the same compound, the AC50 was 60 µM (active) in assay [2]; 167 µM (active) in assay [3]; 117 µM (active) and 60 µM (active) in assay [4]; 100 µM (active) in assay [7].

As to `COC1=CC(=O)C[C@@H](C)[C@]12Oc1c(Cl)c(OC)cc(OC)c1C2=O`, the outcome in [1], in [3], in assay [10], in [4], in [5] and in assay [6] was inactive. The result in [7] was inactive. Further, the AC50 in [2] was 138 µM (active).

In the case of `CCC(=O)O`, the outcome in assay [1], in [2], in assay [3], in assay [10], in assay [4] and in assay [5] was inactive. Besides, the compound was called inactive in assay [6], in assay [7], in [8] and in [9].

For the compound `Oc1ccc(Cc2ccccc2O)cc1`, the outcome in [1], in assay [2], in [3], in assay [10], in [4] and in assay [5] was inactive. Moreover, the outcome in assay [6], in assay [7] and in assay [8] was inactive.

As for `CCCCC(CC)C(=O)OCCOCCOCCOCCOC(=O)C(CC)CCCC` (stereo not drawn), the result in assay [1], in assay [2], in assay [3], in assay [10], in [4] and in assay [5] was inactive. Also, the result in assay [6], in assay [7] and in assay [8] was inactive.

In the case of `C=COC(=O)C(C)(C)CCCCCC`, the outcome in assay [1], in assay [3], in assay [10], in assay [4], in assay [5] and in assay [6] was inactive. For the same compound, the call in assay [7], in assay [8] and in [9] was inactive. Also, the half-maximal activity concentration (AC50) in [2] is 159 µM (active).

As for `Cc1ccc(S(=O)(=O)O)cc1`, the outcome in assay [1], in [2], in assay [3], in assay [10], in assay [4] and in assay [5] was inactive. Further, the outcome in assay [6], in assay [7], in assay [8] and in assay [9] was inactive.

`C=CC(C)(CCC=C(C)C)OC(C)=O` (stereo not drawn): the outcome in assay [1], in [2], in [3], in [10], in assay [4] and in assay [5] was inactive. The outcome in [6], in assay [7], in assay [8] and in [9] was inactive.

Consider `CCOC(OCC)C(=O)c1ccccc1`, for which the result in [1], in assay [2], in assay [3], in assay [10], in assay [4] and in [5] was inactive. The compound was classed as inactive in assay [6] and in [7].

With `C=CC(=O)OCC(CO)(COCC(COC(=O)C=C)(COC(=O)C=C)COC(=O)C=C)COC(=O)C=C`, the result in [1], in assay [10], in [4], in assay [5] and in assay [6] was inactive. For the same compound, the AC50 in assay [2] is 2.97 µM (active); in assay [3], 4.59 µM (active); in [7] it was 11 µM (active); in [8], 19.6 µM (active).

In the case of `CCCCCC(C)OC(=O)COc1ccc(Cl)c2cccnc12` (stereo not drawn), the outcome in assay [1], in assay [2], in [10], in [4], in assay [5] and in assay [6] was inactive. Moreover, the compound was called inactive in assay [7], in assay [8] and in [9]. In assay [3], the concentration at half-maximal activity (AC50) is 100 µM (active).

Regarding `Cc1cc(C(C)(C)C)c(O)c(C(C)(C)C)c1`, the half-maximal activity concentration (AC50) in assay [1] was 14.6 µM (active); in assay [2], 25.3 µM (active) and 60 µM (active); in assay [3], 33.4 µM (active); in assay [4], 50.7 µM (active) and 80.6 µM (active); in assay [9], 56.6 µM (active). The result in [1], in assay [3], in assay [10], in assay [5], in [8] and in assay [9] was inactive.

Consider `O=C(O)CCC(F)(F)C(F)(F)C(F)(F)C(F)(F)C(F)(F)F`, for which the result in [1], in assay [2], in assay [3], in assay [10], in [4] and in assay [5] was inactive. For the same compound, the outcome in assay [6], in [7], in [8] and in assay [9] was inactive.

On to `CCC(C)c1nccnc1OC` (stereo not drawn), for which the result in [1], in assay [2], in [3], in assay [10], in assay [4] and in [5] was inactive. Moreover, the outcome in assay [6], in [7] and in assay [8] was inactive.

Consider `O=C(c1cc(O)c(O)c(O)c1)c1ccc(O)c(O)c1O`, for which the result in [1], in [2], in [3], in [4], in [5] and in assay [7] was inactive. Besides, the result in assay [8] was inactive. In addition, the AC50 in assay [10] was 36 µM (active); in assay [6], 4.01 µM (active).

On to `COc1ccc(C#N)cc1`, for which the outcome in [1], in assay [2], in assay [3], in assay [10], in [4] and in assay [5] was inactive. The compound was classed as inactive in [6], in [7] and in assay [8].

`NCc1cccc(CN)c1`: the result in assay [1], in [2], in [3], in assay [10], in assay [4] and in [5] was inactive. In addition, the call in assay [6], in assay [7] and in assay [8] was inactive.

As for `C[C@]12CC[C@@H]3c4ccc(O)cc4CC[C@H]3[C@@H]1C[C@@H](O)[C@@H]2O`, the outcome in assay [1], in assay [2], in [3], in assay [10], in [4] and in assay [5] was inactive. The outcome in [6], in assay [8] and in [9] was inactive. Besides, the values for the AC50 in assay [2], in assay [3] and in assay [5] were 64.6 µM (active), 26.3 µM (active) and 24.9 µM (active), respectively.

As to `O=C(O)CCC(F)(F)C(F)(F)C(F)(F)C(F)(F)C(F)(F)C(F)(F)F`, the result in [1], in assay [2], in [10], in assay [4], in assay [5] and in assay [6] was inactive. In assay [8], the result was inactive. Further, the results for the AC50 in assay [3] and in assay [7] were 100 µM (active) and 51 µM (active), respectively.

In the case of `FC(F)(F)N1C(F)(F)C(F)(F)OC(F)(F)C1(F)F`, the result in [1], in [2], in assay [3], in [10], in [4] and in assay [5] was inactive. In addition, the compound was called inactive in assay [6], in assay [7], in assay [8] and in assay [9].

Consider `Cc1ccccc1OCC(=O)O`, for which the outcome in [1], in [2], in [3], in assay [10], in [4] and in assay [5] was inactive. Also, the call in assay [6], in [7], in [8] and in assay [9] was inactive.

For the compound `Cc1cncc(C)c1`, the outcome in assay [1], in assay [2], in assay [3], in [10], in assay [4] and in assay [5] was inactive. The result in assay [6], in [7], in [8] and in [9] was inactive.

On to `CCCCCCCCCCCC[N+](C)(C)Cc1ccccc1`, for which the half-maximal activity concentration (AC50) in assay [1] was 18 µM (active); in [2] it was 14.5 µM (active); in assay [3] it was 11.1 µM (active); in [5], 15.7 µM (active). The result in assay [1], in [2], in [3], in assay [10], in assay [4] and in assay [5] was inactive.

For the origin of these results see PubChem BioAssay (EPA / NIEHS).
